Measurements from PubChem BioAssay AID504882 (Broad Institute, 2011).
Hit rate of the full screen: of about 1,200 compounds, about 290 (24%) were called active. Inconclusive results (about 9%) are left out. The list is a sample of the results. Results with a measured potency or affinity are listed apart. A number with no mark means an inactive call. No rule for the calls is given here.

Experiment: LCL viability reduction – cell-based, plate reader, cherry-picks, set 2, cytotoxicity control, dose response (AID 504882);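 also: 0% = neutral control wells and -100% = positive control wells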
Details: EBV lymphoblastoid cells (LCL) viability; series mostly up to 19.5 µM; activity change, negative = cytotoxicity: at the top concentration

In order of rising “activity change, negative = cytotoxicity” value:
1. COc1ccc(C(=O)C(CN2CCOCC2)c2ccccc2)cc1F (configuration not stated)  -82.4%
2. CCc1c(C)nc2cc(-c3ccc(OC)c(OC)c3)nn2c1NCC1CC1  -40.8%
3. CCOc1cc(Br)cc(/C=N/NC(=O)c2cccnc2)c1O  -28.9%
4. Cc1cccc(-n2ncc3c(N4CCOCC4)ncnc32)c1  -6.17%
5. CC(C)N1CCN(c2ccc(OC[C@H]3CO[C@](Cn4cncn4)(c4ccc(Cl)cc4Cl)O3)cc2)CC1  -3.03%
6. C=CC[N+](C)(C)C/C(Cl)=C(\Cl)c1ccccc1  -1.08%
7. CCCSc1nc2cc(S(=O)(=O)N3CCOCC3)ccc2n1CC  -0.597%
8. Cc1ccn2c(c1)nc(=S)n2C(=O)c1ccccc1  -0.036%
9. CCOc1ccc(-c2nc(CSCC(=O)NCc3ccco3)c(C)o2)cc1  0.208%
10. Cc1cccc(S(=O)(=O)N2CCCc3ccccc32)c1  0.222%
11. O=C(CC(c1ccc(F)cc1)c1ccco1)N1CCOCC1 (configuration not stated)  0.708%
12. O=C(Nc1ccc(F)c(F)c1)C1CCCCC1  0.732%
13. CN(C)c1ccnc2sc(C(N)=O)c(N)c12  1.46%
14. Cc1ccc(S(=O)(=O)N2CCC[C@H]2C(=O)Nc2ccccc2C)cc1  2.08%
15. CCOCCCn1c(=S)[nH]c2ncccc2c1=O  2.14%
16. COc1ccc(S(=O)(=O)NNC(=O)C2Cc3c(ccc4ccccc34)O2)cc1 (configuration not stated)  2.34%
17. CCc1cc(Cl)c(OC)c(C(=O)NC[C@@H]2CCCN2CC)c1O  2.69%
18. CCOC(=O)Cc1csc(N/N=C\c2ccc(N(C)C)cc2)n1  3.66%
19. Cc1ccc(C(=O)CSc2nnnn2C(C)C)c(C)c1  4.09%
20. Cc1cccc(NC(=O)c2cnc3ccccn3c2=O)c1  4.87%
21. Cc1nnc(SCc2cnc(-c3ccc(C(C)C)cc3)s2)n1C  4.92%
22. O=C(Nc1cc(Cl)ccc1Cl)C1Cc2ccccc2O/C1=N\O (configuration not stated)  5.33%
23. COC(=O)c1cccc2c1-c1ccccc1/C2=N/O  5.57%
24. O=C(CN1C(=O)C2C3C=CC(C3)C2C1=O)NCCC1=CCCCC1 (configuration not stated)  6.89%
25. O=C(CCCN1C(=O)/C(=C/c2ccccc2Cl)SC1=S)NNC(=O)c1ccccc1Cl  6.92%
26. Nc1ccc(CCNc2ncnc3c2ncn3[C@@H]2O[C@H](CO)[C@@H](O)[C@H]2O)cc1  7.71%
27. COc1ccc(/C=C\C(=O)NCc2ccc3c(c2)cc(C)n3C)cc1OC  7.82%
28. COc1ccc(-c2cnc(NCc3cc4c(cc3[N+](=O)[O-])OCO4)n2C)cc1  7.9%
29. COc1cc(/C=C2/SC(=S)N(Cc3ccccc3)C2=O)ccc1OCC(=O)O  8.06%
30. COc1ccc(NC(=O)CCS(=O)(=O)c2ccc3c(c2)CCN3C(C)=O)cc1  8.11%
31. CC(NC(=O)CCOc1ccccc1)c1ccccc1 (configuration not stated)  8.45%
32. O=C(NCCc1ccccc1)c1ccccc1Cl  8.88%
33. Cc1ccnc(N/C=C(/NC(=O)c2ccccc2)C(=O)N/N=C\c2ccc(F)cc2)n1  9.12%
34. O=C(Cn1cc(CNC(=O)C2CCCCC2)nn1)Nc1cc(C(F)(F)F)ccc1Cl  9.71%
35. CC1(C)CC(=O)C(CC2=C(O)CC(C)(C)CC2=O)=C(O)C1  9.73%
36. CNC(=O)c1[nH]cnc1C(=O)N[C@@H](CCCCNC(=O)OC(C)(C)C)C(=O)OC(C)(C)C  10.2%
37. CCC(C)N1C(=O)CCC1C(=O)N1CCN(c2ccc(F)cc2)CC1 (configuration not stated)  10.4%
38. O=C1CCc2cc(OCCCCc3nnnn3C3CCCCC3)ccc2N1  10.6%
39. CCc1nnc(NC(=O)c2ccc(S(=O)(=O)N3CCOCC3)cc2)s1  10.7%
40. COc1ccc(S(=O)(=O)N2CCC(C(=O)NC3CC3)CC2)cc1OC  11.8%
41. COCCn1c(C)cc(C(=O)CSc2nnc3ccccn23)c1C  11.9%
42. CN1CCc2cccc3c2C1Cc1ccc(O)c(O)c1-3 (configuration not stated)  12.1%
43. COc1cc2c(CCNC(C)=O)c[nH]c2cc1Cl  12.4%
44. CC(NC(=O)CNC(=O)OCc1ccccc1)C(=O)N1CC(O)CC1C(=O)OCc1ccccc1 (configuration not stated)  12.6%
45. COc1ccc(-c2csc3ncnc(NCCO)c23)cc1  12.6%
46. COc1ccc(S(=O)(=O)N2CCN(CC(=O)Nc3cc(OC)cc(OC)c3)CC2)cc1  13%
47. Cc1ccc(N(Cc2cc3ccccc3[nH]c2=O)C(=O)c2ccco2)c(C)c1  13.3%
48. O=C(Cn1nc(C(F)(F)F)c2c1CCC2)NC1CCCCC1  13.4%
49. Cc1ccc(N2CCCCn3c2nc2c3c(=O)n(CC(=O)O)c(=O)n2C)cc1  13.5%
50. CC(C)(C)C(=O)Nc1nnc(SCC(=O)Nc2ccc3c(c2)OCO3)s1  13.9%
51. NC(=O)c1ncn([C@@H]2O[C@H](CO)[C@@H](O)[C@H]2O)n1  14.5%
52. Nc1ccn(C2CCCO2)c(=O)n1 (configuration not stated)  14.8%
53. CCN(CC(=O)NCc1ccc(F)cc1)CC(=O)Nc1cc(S(=O)(=O)N(C)C)ccc1C  15%
54. CN(C)/C=C/C(=O)c1ccc2noc(-c3ccccc3)c2c1  15%
55. CNC1(C)[C@H]2CC[C@H](C2)C1(C)C (some centres not stated)  15.2%
56. Cc1ccccc1CC(=O)NCc1cccnc1  16.8%
57. Cc1cc(C(=O)COC(=O)c2cccc(NS(C)(=O)=O)c2)c(C)n1CC1CCCO1 (configuration not stated)  17%
58. C=CCn1c(SCc2ccc3nonc3c2)nnc1-c1cccs1  18.4%
59. OCc1cc(C(O)CNCCCCCCOCCCCc2ccccc2)ccc1O (configuration not stated)  18.7%
60. COc1cccc(/C=N\NC(=O)c2ccc(C)nc2)c1  19.6%
61. COc1ccc(/C=N/N=C/c2ccc(OC)c(OC)c2)cc1OC  20.2%
62. CN1C(=O)C(CC(=O)NC2CCCCC2)SC1=Nc1ccccc1 (configuration not stated)  20.7%
63. Cc1cc(OCC(=O)Nc2cnn(CCCC(=O)O)c2)ccc1Cl  21.1%
64. CNC(=O)C1=NCCCc2cc(OC)c(OC)cc21  24.7%
65. COc1cc(NCCCCCCN)c2ncccc2c1OC  25.1%
66. COCC(=O)N(C)c1nnc(-c2ccccn2)s1  26%
67. CSCCC(NC(=O)c1ccco1)C(=O)OCC(=O)Nc1ncc(Cl)c(C)c1Cl (configuration not stated)  26.8%
68. CC1(C)CC(NS(=O)(=O)c2ccc(F)cc2)CC(C)(C)N1  26.8%
69. O=C(C[n+]1ccccc1)N/N=C/c1ccc(O)cc1  30.2%
70. CCc1ccc(C(=O)COC(=O)c2cccc(N3C(=O)c4c(C)nc5ccccc5c4C3=O)c2)cc1  41.6%
71. COc1c(S(=O)(=O)N2CCN(c3ccc(F)cc3)CC2)ccc(Cl)c1Cl  44.2%
72. Cc1nnc(NC(=O)CSc2nnc(Cc3cccn3C)n2CCc2ccccc2)s1  45.3%
